Assay outcomes from PubChem.
Most compounds without a hit are left out; they make up all but 1.8% or so of the library.
MEX-5 binding – MEX-5 zinc finger RNA-binding disruptors – biochemical, C. elegans, fluorescence polarization, MLPCN library, primary screen; Zinc finger protein mex-5 (Caenorhabditis elegans), Q9XUB2; actives 0.38% (n = 300,000); AID 1832, 2009; MEX-5/FITC-TCR2 RNA binding; stronger effect = lower value; activity score (negative = inhibition of binding), % at 10 µM;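 active means inhibition past about -25% in most replicates, and total fluorescence under double the plate's negative control median, limit read from the data; inconclusive means replicates evenly split on the limit, or fluorescence at least double controls; inactive means too little inhibition in most replicates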
EBV gp42 inh – Epstein-Barr virus gp42 inhibitors, primary screen, biochemical, uHTS, fluorescence polarization; Glycoprotein 42 (Epstein-Barr virus (strain AG876)), Q1HVG2; Fluorescence polarization binding assay, mP read-out; inhibition, % (tested at 21.74 µM); actives 0.42% (n = 220,000); AID 1085, 2008; in the data active means inhibition above about 50%
Target sequence (Q1HVG2 whole entry, looked up): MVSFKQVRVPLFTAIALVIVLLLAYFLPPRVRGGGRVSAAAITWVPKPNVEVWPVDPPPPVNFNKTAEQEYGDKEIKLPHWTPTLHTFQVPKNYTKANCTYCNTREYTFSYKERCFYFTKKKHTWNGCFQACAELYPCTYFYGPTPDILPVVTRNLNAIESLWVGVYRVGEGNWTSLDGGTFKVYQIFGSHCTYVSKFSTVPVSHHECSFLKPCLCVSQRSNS
PABP polyA inh – PABP poly(A) RNA binding inhibitors, primary screen, biochemical, fluorescence polarization, uHTS; actives 1% (n = 290,000); Polyadenylate-binding protein 1 (Homo sapiens), P11940; AID 2014, 2009; calls only at 35 µM;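 further: calls also rest on retests at 20 µM and on dose response follow-up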
PABP1 MLLE inh – inhibitors of PABP1 MLLE–PAM2 peptide binding, primary screen, biochemical, fluorescence polarization, FITC-PAM2, GST-MLLE | inhibition, % at 20 µM | actives 0.36% (n = 360,000) | AID 588489, 2011 | Polyadenylate-binding protein 1 (Homo sapiens), P11940; in the data active means inhibition above about 35%, passing the limit was not always enough
eIF4H FP inh – human eIF4H binding inhibitors, primary screen, translation initiation inhibitor project, biochemical, uHTS, fluorescence polarization; actives 0.94% (n = 290,000); Eukaryotic translation initiation factor 4H (Homo sapiens), Q15056; inhibition, % at 35 µM; eIF4H fluorescence polarization binding assay;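 further: calls also rest on retests at 20 µM and on dose response follow-up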
Hits are given with their value; . = inactive; ? = inconclusive; / = not tested or not shown; + = active, no number. Unless noted, how the calls were made is not given here.

SMILES	MEX-5 binding	EBV gp42 inh	PABP polyA inh	PABP1 MLLE inh	eIF4H FP inh
Cc1ccc(-c2nc3ncccn3c2Nc2ccccc2C)o1	.	.	?	.	.
COc1ccccc1N(CC(=O)N1CCN(Cc2ccccc2)CC1)S(=O)(=O)c1ccccc1	/	/	/	.	/
OCc1cccc(-c2csc(C(O)c3ccco3)n2)c1 (stereo not drawn)	/	/	/	.	/
CC(C)C1C(=O)N(Cc2cn(CC3CCCCC3)nn2)CCS(=O)(=O)N1Cc1ccc(-c2cccc(CO)c2)cc1 (stereo not drawn)	/	/	/	.	/
CCc1nc2ccc(C(=O)NCCCN3CCCC3=O)cn2c1N(CC)C(=O)NCCc1ccccc1	/	/	/	.	/
CCOC(=O)CCSc1nc(-c2ccc3c(c2)OCO3)cc(C(F)(F)F)c1C#N	.	.	.	.	.
CC(=O)N1C[C@H]2CON(C)[C@H]2C[C@H]1c1cccc(-c2ccc(C#N)cc2)c1	/	/	/	.	/
Cc1ccc(S(=O)(=O)N(C)C[C@@H]2OCc3cnnn3CCCC(=O)N([C@H](C)CO)C[C@@H]2C)cc1	/	/	/	.	/
O=C(NCc1ccccn1)/C(=C/c1ccco1)NC(=O)c1ccccc1	.	.	+	.	82
Cc1ccccc1Nc1nc(Cl)c(C=O)s1	-41	.	+	.	78
CCN(CC)S(=O)(=O)c1ccc(C(O)=C(C#N)c2nc3ccccc3n2C)cc1	/	/	/	.	/
Cc1csc(NC(=O)c2cc(-c3ccco3)nc3ccccc23)n1	.	.	+	.	87.9
CC(=O)Nc1c(Nc2ccccc2)c2ccccc2oc1=O	.	.	.	47.2	.
O=C(NN1C(=O)/C(=C/C=C/c2ccco2)SC1=S)c1ccccc1O	.	.	+	.	94
CC(C)(C)S(=O)N1Cc2cc(C(=O)NCC(F)(F)F)nc(-c3cccc(-c4cccc(F)c4)c3)c2[C@H]1CCO (stereo partly drawn)	/	/	/	.	/
CC1CC(C)CN(CC(=O)N2CCc3[nH]c4ccccc4c3C2)C1 (stereo not drawn)	.	.	+	.	126
Cc1cnc(C)c(Nc2nc(C(N)Cc3ccc(Cl)cc3)cs2)n1 (stereo not drawn)	/	/	/	.	/
O=C1C=CC(=O)C(C2=C3C(=O)N(CCc4ccccc4)CC(=O)N3CCC2)=C1	-47	.	.	/	.
COc1cc(OC)c2ccc(=O)oc2c1C(CC(=O)N1CCCC1)c1ccc2c(c1)OCO2 (stereo not drawn)	.	.	+	.	82.2
CC1(Cc2ccc(F)c(Cl)c2)C(=O)Nc2c(Cl)cccc21 (stereo not drawn)	/	/	/	.	/
Cc1n[nH]c(=S)n(NC(=O)/C=C/C(=O)Nn2c(=S)[nH]nc(C)c2=O)c1=O	.	.	+	.	92
OC(c1cccc(Cl)c1)c1ncc(-c2ccccc2Cl)[nH]1 (stereo not drawn)	/	/	/	.	/
O=C(NC(=S)N1CCN(Cc2ccc3c(c2)OCO3)CC1)c1cccc(Br)c1	.	.	+	.	+
CCOc1ccc2nc3sc(C(=O)N4CCN(C)CC4)c(N)c3cc2c1	.	.	.	.	.
Cc1ccc(S(=O)(=O)Nc2cc(C)c(O)c(Sc3n[nH]c(C)n3)c2)cc1	.	/	.	42.1	.
SMILES	MEX-5 binding	EBV gp42 inh	PABP polyA inh	PABP1 MLLE inh	eIF4H FP inh
CCN(CC)C(=O)Cn1c(=O)c2ccccc2n2c(=S)sc(-c3cccc(C)c3)c12	-66.7	.	.	.	?
O=C(N/C(=C\c1ccco1)C(=O)N1CCCC1CO)c1ccccc1 (stereo not drawn)	.	/	.	34	.
Oc1oc(-c2ccccc2)nc1C=Nc1ccccc1	.	.	.	.	.
O=c1cc(-c2ccccc2)nc(SCc2ccc(F)cc2)[nH]1	.	.	.	.	+
CCC(=NCCc1ccc(OC)c(OC)c1)c1ccccc1O	.	/	.	.	.
Cc1ccccc1Nc1n[nH]c(=S)s1	/	/	/	.	/
COC(=O)c1ccc2nc(-c3ccc(C#N)cc3)c(Cc3cccc(F)c3)n2c1	/	/	/	.	/
COc1cc(C)ccc1S(=O)(=O)NC(=O)C1(C)CCN1C(=O)Cc1ccccc1Cl (stereo not drawn)	/	/	/	.	/
Cc1ccc(C)c(-n2c(N)c(C(N)=O)sc2=S)c1	.	.	/	.	/
